# Source: PubChem
# Sampled rows, rich in hits. Any-hit rate of the full collection: about 4.1%.
# tim23-1 inh = inhibits growth of tim23-1 mutant yeast; S. cerevisiae tim23-1 growth, BacTiter-Glo luminescence, 24 h; inhibition, % at 20 µM; actives 1.3% (n = 330,000);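 active = growth inhibition of the mutant yeast at or above 50%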;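 note: temperature-sensitive mutant grown at 25 °C; plate controls were DMSO-treated mutant yeast for no effect and medium wells lacking yeast for full effect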
# tim10-1 inh = inhibits growth of tim10-1 mutant yeast; S. cerevisiae tim10-1 ts strain growth, BacTiter-Glo, 24 h; inhibition, % at 20 µM; actives 2.2% (n = 330,000); AID 463190;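 active = inhibition of at least 40%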;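 note: mutant grown at 25 °C; 0% = DMSO wells with yeast and 100% = wells holding no yeast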
# NALP1 inh = NALP1 inhibition | actives 0.61% (n = 280,000) | S. cerevisiae NALP1/ASC/caspase-1 growth, X-gal OD620, 72 h | inhibition, % at 10 µM | AID 2071; in the data active = inhibition mostly above about 24%, no sharp cut-off; inactive = mostly below about 32%
# TIM10 inh = inhibits growth of TIM10 yeast strain | actives 1.4% (n = 330,000) | AID 463195 | S. cerevisiae TIM10 strain growth, BacTiter-Glo luminescence, 24 h | inhibition, % at 10 µM;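 active = inhibition of 40% or more at the single tested concentration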;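 note: wild-type TIM10 isogenic control strain grown at permissive 25 °C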
# NLRP3 yeast inh = blocks the NALP3 inflammasome reconstituted in yeast | actives 0.39% (n = 330,000) | inhibition, % at 10 µM | Yeast reconstituted NLRP3/ASC/caspase-1, beta-gal luminescence, 24 h;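 active = inhibition of 50% or more; inactive = inhibition below 50%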;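 note: plate controls were induced DMSO wells for no effect and uninduced yeast grown without galactose for full effect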
# PfHsp90 yeast 2 = inhibits growth of yeast expressing Plasmodium falciparum Hsp90; S. cerevisiae expressing PfHsp90, BacTiter-Glo ATP, 48 h; yeast lacking PDR1 and PDR3 efflux regulators; inhibition, % at 9.4 µM; actives 0.32% (n = 310,000);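 active = every replicate shows inhibition above about 80%, whatever the replicate mean, limit read from the data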;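 note: 0% = DMSO neutral controls and 100% = 20 µM radicicol positive controls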
# TIM10 conf = confirmation of TIM10 yeast growth inhibitors; shares compounds with TIM10 inh; S. cerevisiae tim10 strain growth, BacTiter-Glo luminescence, 24 h; inhibition, % at 10 µM; actives 63% (n = 4,600); AID 463215;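 active = inhibition of yeast growth at or above a set limit in either of two replicates at 10 µM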;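 note: this counterscreen used the strain with wild-type TIM10; 0% = yeast with DMSO and 100% = medium wells lacking yeast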
# tim23-1 conf = confirmation of tim23-1 mutant yeast growth inhibitors. shares compounds with tim23-1 inh. S. cerevisiae tim23-1 growth, BacTiter-Glo luminescence, 24 h. inhibition, % at 20 µM. actives 83% (n = 4,400). AID 463218;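 active = inhibition above about 39% in either of two replicate wells at 20 µM, limit read from the data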;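 note: temperature-sensitive tim23-1 mutant grown at 25 °C; 0% = DMSO wells with yeast and 100% = medium wells without yeast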
# * = called active by the depositor; . = no result shown.
SMILES,tim23-1 inh,tim10-1 inh,NALP1 inh,TIM10 inh,NLRP3 yeast inh,PfHsp90 yeast 2,TIM10 conf,tim23-1 conf
O=C(CN(C(=O)c1csnn1)c1ccc(F)c(Cl)c1)NC1CCCC1,6,-5,10,4,14,-38,.,.
CCOC(=O)C1=C(COC(=O)CCc2ccccc2)NC(=O)NC1C (stereo not given),10,1,.,3,13,10,.,.
CN1C(=O)/C(=C\c2ccccc2)Sc2ccc(C(=O)N3CCN(c4ccccn4)CC3)cc21,.,.,-14,.,.,.,.,.
CN(C)S(=O)(=O)N1CCC(Oc2ccc(C(=O)NC3CCOC(C)(C)C3)cc2)CC1 (stereo not given),7,-15,-11,-6,17,15,.,.
CC1(C)CCC[C@]2(C)C(CS(=O)c3ccccc3)=C(C=O)CC[C@@H]12 (stereo not given in full),67*,29,.,49*,22,-12,47*,55*
O=C(Nc1ccc2oc(-c3ccccc3F)nc2c1)c1ccccc1F,61*,7,5,55*,47,13,60*,79*
CC1=CC(C)(C)N(C(=O)CN2C(=O)c3ccccc3C2=O)c2ccc(C)cc21,60*,40,-22,44*,25,18,50*,59*
COc1ccccc1NC(=O)CCNS(=O)(=O)c1ccc2c(c1)CCN2C(C)=O,13,19,6,-3,-9,4,.,.
CNC(=S)N/N=C/c1cn(Cc2ccc(F)cc2)c2ccccc12,51*,19,10,40*,16,-45,49*,39*
CC1=NN(c2ccccc2)C(=O)/C1=C/c1c(O)n(-c2ccc(F)c(Cl)c2)[nH]c1=O,58*,35,10,34,0,.,.,43*
COc1ccc(CN2C(=NC(=O)c3ccccc3)SC3CS(=O)(=O)CC32)cc1 (stereo not given),-7,3,21,-7,16,11,.,.
COc1ccc(Nc2nc(N)nc(CSC(=S)N3CCCCC3C)n2)cc1 (stereo not given),53*,29,.,40,13,-11,24,45*
Cc1ccc(N=Nc2ccc(O)cc2)c(Br)c1,66*,-32,14,52*,45,116*,71*,-2
COc1cc(NC(=O)c2cc(-c3cccnc3)nc3ccc(C)cc23)c(OC)cc1Cl,.,.,31,.,.,.,.,.
C=CCS/C(N)=N\N=C\c1c(O)ccc2ccccc12,53*,24,-4,53*,27,-9,42*,71*
Cn1c(SCC(=O)N/N=C/c2ccc([N+](=O)[O-])s2)nnc1-c1ccc(Cl)cc1,62*,23,25,81*,28,105*,-23,65*
O=C(Nc1cccc(O)c1)c1ccc(C(F)(F)F)cc1,0,-4,-5,-1,20,-41,.,.
COc1ccc(C(=O)NN)cc1COc1ccc(Br)cc1,61*,31,6,47*,11,8,40*,43*
O=C(/C=C\Nc1ccc2c(c1)OCO2)c1ccc2c(c1)OCO2,-1,-19,8,-13,18,7,.,.
O=C(Nc1ccccc1)c1ccccc1Oc1ccc(C(F)(F)F)cc1[N+](=O)[O-],36,31,22,31,21,-10,.,.
CCn1c(C)c(C)c2cc(C(=O)Nc3cccc(Cl)c3)ccc21,52*,20,-7,41*,22,-11,51*,57*
CCN(CC)C(=O)c1sc2nc(-c3cccs3)cc(-c3cccs3)c2c1N,53*,35,-9,43*,21,0,35*,43*
O=C(C#Cc1ccccc1)c1ccco1,61*,22,44*,56*,-28,104*,69*,62*
CCC1(c2ccccc2)ON(c2c(Br)cccc2Br)C1=O (stereo not given),78*,-52,.,71*,13,-26,56*,-48
